Assay [1] addresses Phospholipid hydroperoxide glutathione peroxidase GPX4 (Homo sapiens) (UniProt P36969). Description: Primary qHTS Assay for Inhibitors of Recombinant Selenoprotein Glutathione Peroxidase 4 (GPX4) (AID 1845192). Note: nearly all actives have a fitted effect of over 65% in size. In outline:
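GR-coupled readout: 100 nM GR, 1 mM GSH, 0.5 mM NADPH; NADPH fluorescence (ex 340/em 450 nm) read at t=0 and after 15 min RT. GPX4 200 nM, preincubated 30 min with compound; substrate 0.5 mM CHP.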
For orientation: In qHTS, concentration-response curves come from the screen itself.

The target in assay [2] is Luciferin 4-monooxygenase (Photinus pyralis) (UniProt P08659). The experiment in a line: Primary firefly luciferase (FLuc) qHTS assay for identification of artifact compounds. (AID 1845220). Note: nearly all actives have a fitted effect of over 60% in size. In outline: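 Reaction readout was CCD-imaged luminescence, taken 5 min after adding 10 nM purified firefly enzyme to compound-treated wells holding 10 uM luciferin and ATP in pH 7.6 buffer.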

Assay [3] can be described thus: Primary fluorescence-based thiol-reactive (MSTI) qHTS assay for identification of artifact compounds. (AID 1845221). Note: nearly all actives have a fitted effect of over 65% in size. Note: potency is the fitted concentration of half-maximal effect. In outline:
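MSTI probe at 4 uM final in 2% DMSO/PBS pH 7.4; compounds, 1 h at room temperature in dark. Fluorescence Ex/Em 525/598 nm, normalised to Acetyl-MSTI and MSTI, fitted to 4-parameter Hill.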

In assay [4] the test system is Nanoluciferase (engineered Oplophorus gracilirostris luciferase). The experiment in a line: Primary Nanoluciferase (NLuc) qHTS assay for identification of artifact compounds. (AID 1845222).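 Note: NLuc secreted into diluted conditioned medium of S16 cells.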 A digest of the protocol: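 Concentration-response data were obtained by luminescence after 5 min with Nano-Glo substrate at 1:100. The enzyme was diluted S16 NLuc-expressing cell medium, preincubated with compound for 15 min at RT. Curves were fitted with a 4-parameter Hill model.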

Assay [5] in a line: Primary redox qHTS assay for identification of artifact compounds. (AID 1845223). A digest of the protocol: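 Amplex Red (25 uM) and HRP (250 mU/mL) in HBSS, with compounds for 15 min, then 250 uM DTT for 30 min, room temperature, dark. Fluorescence 525/598 nm read; normalized to DMSO and 10 uM DA3003; Hill fit.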
Assay [6] in a line: Quantitative High-Throughput drug screen in 47 multiple myeloma cell lines against the NCATS MIPE library collection: FR4_PLB cell viability assay (AID 1918924; note: nearly all actives have a fitted effect of over 35% in size; note: potency is the fitted concentration of half-maximal effect). In outline:
(§1)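 Viability readout: CellTiter-Glo luminescence following 5 min room-temperature incubation with reagent. Prior exposure: 48 h, 37C, humidified 5% CO2, 500 cells per well.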

Assay [7] is described as follows: Quantitative High-Throughput drug screen in 47 multiple myeloma cell lines against the NCATS MIPE library collection: Delta47_JCRB cell viability assay (AID 1918925; note: nearly all actives have a fitted effect of over 45% in size). In outline: (§2)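 Inhibition of cell viability is measured here. Each line was plated at 500 cells per well, treated with MIPE 4.0 drugs, kept 48 hours at 37C, then assayed for ATP content by CellTiter-Glo luminescence.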

Assay [8] in a line: Quantitative High-Throughput drug screen in 47 multiple myeloma cell lines against the NCATS MIPE library collection: EJM_DSMZ cell viability assay (AID 1918926; note: nearly all actives have a fitted effect of over 30% in size; note: potency is the fitted concentration of half-maximal effect). In outline: as §2
A short description of assay [9]: Quantitative High-Throughput drug screen in 47 multiple myeloma cell lines against the NCATS MIPE library collection: AMO1_DSMZ cell viability assay (AID 1918927; note: nearly all actives have a fitted effect of over 30% in size). A digest of the protocol: as §2
Assay [10] can be described thus: Quantitative High-Throughput drug screen in 47 multiple myeloma cell lines against the NCATS MIPE library collection: ARD_JJKsccE7 cell viability assay (AID 1918929; note: potency is the fitted concentration of half-maximal effect). In outline: as §2
A short description of assay [11]: Quantitative High-Throughput drug screen in 47 multiple myeloma cell lines against the NCATS MIPE library collection: Karpas620_DSMZ cell viability assay (AID 1918959). Note: nearly all actives have a fitted effect of over 30% in size. A digest of the protocol: as §1
Assay [12] is described as follows: Quantitative High-Throughput drug screen in 47 multiple myeloma cell lines against the NCATS MIPE library collection: Karpas417_ECACC cell viability assay (AID 1918961). The following applies: Karpas417 myeloma viability, CellTiter-Glo ATP luminescence, 48 h; viability (% of DMSO): at 45.8 µM (top of the series). In outline: (§3)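 Approved and investigational drugs from MIPE 4.0 were added by pin tool to 500 cells per well. After 48 hours at 37C, ATP-based CellTiter-Glo luminescence indicated remaining viability.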
Background: In ATP-based viability assays light output follows the ATP content of the culture.

Assay [13] can be described thus: Quantitative High-Throughput drug screen in 47 multiple myeloma cell lines against the NCATS MIPE library collection: KHM11_PLB cell viability assay (AID 1918962). Note: nearly all actives have a fitted effect of over 35% in size. In outline: as §1
Assay [14] can be described thus: Quantitative High-Throughput drug screen in 47 multiple myeloma cell lines against the NCATS MIPE library collection: JIM1_ECACC cell viability assay (AID 1918964). A digest of the protocol:
as §2

Assay [15] is described as follows: Quantitative High-Throughput drug screen in 47 multiple myeloma cell lines against the NCATS MIPE library collection: INA6_PLB cell viability assay (AID 1918965; note: nearly all actives have a fitted effect of over 55% in size; note: potency is the fitted concentration of half-maximal effect). In outline:
as §3

Assay [16] in a line: Quantitative High-Throughput drug screen in 47 multiple myeloma cell lines against the NCATS MIPE library collection: JJN3_DSMZ cell viability assay (AID 1918966; note: nearly all actives have a fitted effect of over 50% in size; note: potency is the fitted concentration of half-maximal effect). A digest of the protocol:
as §2

Assay [17] is described as follows: Quantitative High-Throughput drug screen in 47 multiple myeloma cell lines against the NCATS MIPE library collection: H1112_PLB cell viability assay (AID 1918967; note: nearly all actives have a fitted effect of over 30% in size; note: potency is the fitted concentration of half-maximal effect). A digest of the protocol: as §2
Assay [18] is described as follows: Quantitative High-Throughput drug screen in 47 multiple myeloma cell lines against the NCATS MIPE library collection: ARP1_JJKsccF8 cell viability assay (AID 1918928; note: nearly all actives have a fitted effect of over 40% in size; note: potency is the fitted concentration of half-maximal effect). A digest of the protocol: (§4)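 Myeloma cells at 500 per well in 1536-well format treated with MIPE 4.0 library by pin transfer for 48 h at 37C, 5% CO2. Viability from ATP luminescence (CellTiter-Glo), normalized to DMSO (100%) and media-only (0%) wells.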

Assay [19] in a line: Quantitative High-Throughput drug screen in 47 multiple myeloma cell lines against the NCATS MIPE library collection: KMM1_JCRB cell viability assay (AID 1918960). Note: nearly all actives have a fitted effect of over 30% in size. In outline: as §4
A short description of assay [20]: Quantitative High-Throughput drug screen in 47 multiple myeloma cell lines against the NCATS MIPE library collection: JIM3_ECACC cell viability assay (AID 1918963; note: nearly all actives have a fitted effect of over 35% in size; note: potency is the fitted concentration of half-maximal effect). In outline:
as §1

Unmarked numbers belong to inactive results. Inconclusive results are not listed. Activity calls are given as the source filed them. Calls come from the whole dose curve; as a rule, active = well fitted curve in the direction sought with a large enough effect; inconclusive = small, poorly fitted or top-dose-only effect, or another doubt; inactive = no such curve, though single readings can be large; an effect the other way counts as inactive or inconclusive.

Sequence of Phospholipid hydroperoxide glutathione peroxidase GPX4 (Homo sapiens) (P36969 whole entry, looked up): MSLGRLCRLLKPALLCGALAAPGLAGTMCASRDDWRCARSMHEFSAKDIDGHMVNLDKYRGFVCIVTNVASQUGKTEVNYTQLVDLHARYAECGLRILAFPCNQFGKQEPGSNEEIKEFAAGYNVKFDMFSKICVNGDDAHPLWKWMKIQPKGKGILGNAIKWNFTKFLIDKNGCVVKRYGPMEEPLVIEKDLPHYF

As for `NS(=O)(=O)c1cc(Cl)c(Cl)c(S(N)(=O)=O)c1`, the Potency result in assay [1], in assay [2], in assay [3], in assay [4], in [6] and in assay [7] was “inactive” each time. The Potency result in [8], in assay [9], in assay [10], in assay [11], in assay [12] and in assay [13] was “inactive” each time. The Potency entry in assay [14], in assay [15], in assay [16] and in assay [17] was “inactive” in each case. The result in [5] was inactive.

`N#CC1(c2cccc(C(=O)Nc3cc(Oc4ccc5nc(NC(=O)C6CC6)sc5n4)ccc3F)c2Cl)CC1`: the Potency result in [1], in [2], in assay [3], in assay [4] and in [7] was “inactive” each time. In [5], the result was inactive. The Potency in assay [6] was 10.5 µM (active); in assay [8] it was 20.9 µM (active); in assay [18] it was 9.35 µM (active); in assay [10], 0.59 µM (active); in assay [17] it was 13.2 µM (active).

Turning to `CC1=C(C(=O)Nc2cc3cn[nH]c3cc2F)C(c2ccc(C(F)(F)F)cc2)CC(=O)N1` (centres undefined), the Potency entry in assay [1], in assay [2], in assay [3], in assay [4], in assay [7] and in [8] was “inactive” throughout. Also, the Potency entry in [18], in assay [10], in [11], in assay [19], in assay [13] and in assay [20] was “inactive” in each case. Moreover, the Potency entry in assay [17] was “inactive”. Besides, in assay [5], the compound was classed as inactive. The Potency in assay [15] was 18.7 µM (active).

Consider `CNc1nc(Nc2ccc(C(=O)N3CCOCC3)cc2OC)ncc1Cl`, for which the Potency entry in [1], in assay [2], in [3], in assay [4], in assay [6] and in assay [7] was “inactive” in each case. Also, the Potency entry in assay [8], in [9], in assay [11], in [19] and in [17] was “inactive” each time. Besides, in [5], the outcome was inactive. In [20], the Potency is 20.9 µM (active).

As for `O=C1C(c2c(O)[nH]c3ccccc23)=Nc2ccccc21`, the Potency entry in assay [1], in assay [2], in assay [4], in [13] and in assay [20] was “inactive” each time. Also, the Potency is 0.184 µM (active) in assay [3], 14.8 µM (active) in assay [6], 6.62 µM (active) in assay [18] and 6.62 µM (active) in assay [16]. For the same compound, the compound was called inactive in [5].

On to `Cc1cc2c(cc1C1(c3ccc(C(=O)O)cn3)CC1)C(C)(C)CCC2(C)C`, for which the Potency result in assay [1], in assay [2], in [3], in assay [4], in assay [6] and in [8] was “inactive” throughout. The Potency result in [11] and in assay [19] was “inactive” each time. Moreover, the compound was classed as inactive in assay [5]. Also, the Potency is 26.4 µM (active) in assay [18], 1.05 µM (active) in assay [16] and 0.118 µM (active) in [17].

Regarding `O=C(CO)N1CCC(c2[nH]nc(-c3ccc(Cl)cc3)c2-c2ccncn2)CC1`, the Potency result in assay [1], in assay [2], in assay [3], in assay [4], in [6] and in assay [7] was “inactive” each time. The Potency result in [8], in assay [9], in assay [18], in [11], in assay [19] and in [20] was “inactive” in each case. In addition, the Potency entry in assay [17] is “inactive”. In addition, the compound was called inactive in [5]. The Potency was 11.8 µM (active) in assay [15] and 1.66 µM (active) in assay [16].
